# Hits are enriched below; roughly 2.4% of the tested compounds scored in any of these assays.
# Pf Dd2 inh = P. falciparum Dd2 growth inhibitors, primary screen, SYBR Green fluorescence, single dose replicates. AID 1159554, 2015. 2.3% of 94,000 active. 72 h; active compounds read low. activity change, % at 10 µM; in the data active = activity change below about -80%
# C diff HTS = C. difficile growth inhibitors, primary screen, HTS. Clostridium difficile clinical isolate growth, OD600, 24 h; active compounds read low. growth activity, negative = inhibition, % at 16 µg/mL (by protocol). 0.25% of 86,000 active;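 active = mean growth activity at or below -80% and every replicate also at or below -80%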;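 note: 0% = DMSO wells and -100% = levofloxacin 16 µg/mL wells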
# * marks the source's active call; other numbers are inactive results; ? = inconclusive; · = no result given.
SMILES,Pf Dd2 inh,C diff HTS
C[C@@H]1CN([C@H](C)CO)C(=O)c2cc(NS(=O)(=O)c3cccs3)ccc2O[C@@H]1CN(C)Cc1ccc(C(=O)Nc2ccccc2N)cc1,-87*,2
CO[C@@H]1CN(C)C(=O)c2ccc(NC(=O)C3CC3)cc2OC[C@@H](C)N(Cc2cc(F)ccc2F)C[C@H]1C,-87*,·
C[C@@H]1CCCCO[C@H](CN(C)C(=O)Nc2cccc3ccccc23)[C@@H](C)CN([C@H](C)CO)C(=O)c2cc(NC(=O)Cc3ccccc3)ccc2O1,-39,6
O=C(C[C@@H]1C=C[C@H](NC(=O)c2ccccc2)[C@@H](CO)O1)NCc1ccc(Oc2ccccc2)cc1,1,·
Cc1ccc(S(=O)(=O)NCC[C@H]2CC[C@H](NC(=O)Nc3ccccc3F)[C@@H](CO)O2)cc1,-16,-2
COC(=O)C[C@H]1CC[C@H]2[C@@H](COc3ccc(NC(=O)NCc4ccccc4)cc3C(=O)N2C)O1,44,3
OC(CSc1nc(-c2ccccc2)c(-c2ccccc2)o1)CC(O)c1ccccc1 (configuration not stated),·,-4
COc1ccc(NC(=O)N[C@H]2CC[C@H](CCNC(=O)Cc3ccncc3)O[C@@H]2CO)cc1,19,-1
CCCC(=O)Nc1ccc2c(c1)C(=O)N(C)[C@H]1CC[C@@H](CC(=O)O)O[C@H]1CO2,2,3
C[C@@H]1CN([C@@H](C)CO)C(=O)c2cc(NS(=O)(=O)c3ccccc3)ccc2O[C@H]1CN(C)Cc1ccc(C(=O)Nc2ccccc2N)cc1,-83*,-1
C[C@@H]1CN([C@H](C)CO)C(=O)c2cccc(NC(=O)C3CC3)c2O[C@H]1CN(C)Cc1ccc(C(F)(F)F)cc1,-66,-2
CCCC#Cc1cnc2c(c1)C(=O)N([C@@H](C)CO)C[C@H](C)[C@H](CN(C)C(=O)NCCC)O2,-7,-1
CCC(=O)N1CC(=O)N2[C@H](CO)[C@@H](c3ccc(C#CCc4ccccc4)cc3)[C@@H]2C1,-39,-15
C[C@@H]1CN([C@H](C)CO)C(=O)Cc2cc(NC(=O)Cc3cn(C)c4ccccc34)ccc2O[C@@H]1CN(C)Cc1ccc(Oc2ccccc2)cc1,-28,-2
Cc1noc(C)c1S(=O)(=O)N(C)C[C@H]1OCCCC[C@@H](C)Oc2ccc(NC(=O)Nc3ccc4c(c3)OCO4)cc2C(=O)N([C@@H](C)CO)C[C@@H]1C,-86*,-7
Cc1noc(C)c1S(=O)(=O)N(C)C[C@H]1OCCCC[C@@H](C)Oc2ccc(NC(=O)Nc3ccc(C(F)(F)F)cc3)cc2C(=O)N([C@@H](C)CO)C[C@@H]1C,-94*,-1
COc1cccc(NC(=O)N(C)C[C@@H]2Oc3cc(C#Cc4ccccc4)ccc3S(=O)(=O)N([C@H](C)CO)C[C@H]2C)c1,?,31
O=C(C[C@H]1CC[C@H]2[C@@H](COC[C@H](O)CN2C(=O)Nc2ccc(Cl)c(Cl)c2)O1)NCc1ccccc1,-1,·
C[C@@H]1CCCCO[C@@H](CN(C)Cc2ccc(C(=O)Nc3ccccc3N)cc2)[C@@H](C)CN([C@H](C)CO)C(=O)c2cc(NC(=O)Nc3ccc(F)cc3)ccc2O1,-87*,34
